# PubChem BioAssay (NCATS)
# Where “and” joins values, the source holds several entries; their conditions need not be identical. Identical values can stand only once. Values without a mark were called inactive. Inconclusive results are not listed. Entries that show only a call come without a potency. Calls of active or inactive are those of the source. Unless noted, calls follow the shape of the dose curve; as a rule, active = well fitted curve in the direction sought with a large enough effect; inconclusive = small, poorly fitted or top-dose-only effect, or another doubt; inactive = no such curve, though single readings can be large; an effect the other way counts as inactive or inconclusive.
# Assays:
# [1] = target: Guanine nucleotide-binding protein G(i) subunit alpha-1 (Homo sapiens) (UniProt P63096); assay: qHTS Assay for Inhibitors of RGS12 GoLoco Motif Activity (Green Fluorophore) (AID 879);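 also: negative values mean loss of peptide binding seen as reduced polarization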
# Chain of Guanine nucleotide-binding protein G(i) subunit alpha-1 (Homo sapiens) (P63096 whole entry, looked up): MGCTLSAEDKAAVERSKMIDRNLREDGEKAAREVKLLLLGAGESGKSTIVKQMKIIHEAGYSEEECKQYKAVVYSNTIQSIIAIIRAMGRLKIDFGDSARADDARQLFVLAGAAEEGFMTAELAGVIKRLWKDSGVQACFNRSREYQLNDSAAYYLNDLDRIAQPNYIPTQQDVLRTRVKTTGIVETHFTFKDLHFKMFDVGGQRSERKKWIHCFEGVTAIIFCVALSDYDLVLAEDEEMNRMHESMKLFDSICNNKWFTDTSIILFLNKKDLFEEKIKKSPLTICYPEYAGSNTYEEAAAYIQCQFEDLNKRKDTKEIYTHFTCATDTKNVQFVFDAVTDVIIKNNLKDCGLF
# Method in brief: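 A drop in FITC polarization marked displacement of the FITC-tagged RGS12 GoLoco peptide (10 nM) from Gαi1 (50 nM). Compounds were incubated 10 min at room temperature in Tris pH 7.5 buffer containing 150 mM NaCl, 0.1 mM GDP and 0.05% NP40; unlabeled peptide titration served as control.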
# [2] = target: Cytochrome P450 3A4 (Homo sapiens) (UniProt P08684); assay: qHTS Assay for Inhibitors and Substrates of Cytochrome P450 3A4 (AID 884); also: nearly all actives have a fitted effect of over 50% in size; also: potency is read from the fitted curve at half-maximal effect
# Chain of Cytochrome P450 3A4 (Homo sapiens) (P08684 whole entry, looked up): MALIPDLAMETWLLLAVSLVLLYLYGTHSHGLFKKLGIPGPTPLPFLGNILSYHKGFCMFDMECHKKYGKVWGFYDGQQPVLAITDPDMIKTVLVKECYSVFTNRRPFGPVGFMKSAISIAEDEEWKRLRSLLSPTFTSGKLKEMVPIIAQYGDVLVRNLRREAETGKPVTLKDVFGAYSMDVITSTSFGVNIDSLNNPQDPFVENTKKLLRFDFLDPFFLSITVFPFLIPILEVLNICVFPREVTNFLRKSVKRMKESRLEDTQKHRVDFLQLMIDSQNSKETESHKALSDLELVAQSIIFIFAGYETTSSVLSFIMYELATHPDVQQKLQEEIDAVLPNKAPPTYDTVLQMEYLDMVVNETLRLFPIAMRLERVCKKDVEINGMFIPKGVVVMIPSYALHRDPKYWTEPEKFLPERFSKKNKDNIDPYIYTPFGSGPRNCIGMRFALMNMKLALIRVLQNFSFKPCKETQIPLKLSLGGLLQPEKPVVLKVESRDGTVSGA
# Method in brief: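 Luminescent readout of luciferin produced by CYP3A4 (20 nM) dealkylation of Luciferin-PPXE, 25 uM (its KM). NADPH-driven reaction ran 60 min at RT after 10 min compound preincubation; data scaled to 57 uM ketoconazole as 100% inhibition.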
# [3] = qHTS Assay for Identification of Small Molecule Antagonists for NFkB Signaling Pathway (AID 895; active = well fitted inhibition curve with a large enough effect in the signal ratio, with a control signal flat, not every such curve was filed as active; the % refers to the signal ratio)
# Method in brief: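 NFkB-bla ME-180 cervical carcinoma cells with beta-lactamase reporter under NFkB response element; compounds added, then TNF alpha at 10 pM final (EC50), 5 h at 37 C. LiveBLAzer substrate 2 h, room temperature; emission 460/530 nm at 405 nm excitation.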
# [4] = qHTS Assay for Identification of Small Molecule Agonists for Thrombopoietin (TPO) Signaling Pathway (AID 917)
# Method in brief: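 Ba/F3 (mouse) + hTPO receptor + GpIIb-promoter luciferase; IL-3 withdrawn overnight; compound + 26 pM TPO (EC50), 24 hrs, 37 C, 5% CO2; Steadylite luminescence, 10 min RT.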
# [5] = target: Muscarinic acetylcholine receptor M1 (Rattus norvegicus) (UniProt P08482); assay: qHTS Assay for Antagonists of Acetylcholine Muscarinic M1 Receptor: Kinetic Measurement of Intracellular Calcium Response (AID 943); also: nearly all actives have a fitted effect of over 75% in size; also: potency is read from the fitted curve at half-maximal effect
# Chain of Muscarinic acetylcholine receptor M1 (Rattus norvegicus) (P08482 whole entry, looked up): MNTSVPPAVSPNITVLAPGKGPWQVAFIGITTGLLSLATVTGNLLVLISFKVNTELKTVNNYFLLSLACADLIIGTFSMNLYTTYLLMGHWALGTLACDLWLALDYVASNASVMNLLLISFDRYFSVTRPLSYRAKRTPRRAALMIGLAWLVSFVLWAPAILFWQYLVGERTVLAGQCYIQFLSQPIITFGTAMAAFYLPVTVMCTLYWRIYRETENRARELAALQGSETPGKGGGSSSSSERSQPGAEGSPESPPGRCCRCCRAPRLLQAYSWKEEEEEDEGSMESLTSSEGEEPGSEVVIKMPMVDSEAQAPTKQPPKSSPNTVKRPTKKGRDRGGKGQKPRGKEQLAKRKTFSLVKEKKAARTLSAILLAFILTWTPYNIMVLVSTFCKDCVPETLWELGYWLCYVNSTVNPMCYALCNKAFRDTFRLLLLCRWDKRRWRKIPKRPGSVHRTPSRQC
# Method in brief: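 Antagonism measured as reduction of carbachol-evoked (EC80, 100 nM final) calcium flux in rat M1-CHO cells after 10 min compound exposure. Fluo-4 signal read kinetically; ratio of maximal to basal fluorescence.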
# [6] = target: Muscarinic acetylcholine receptor M1 (Rattus norvegicus) (UniProt P08482); assay: qHTS Assay for Antagonists of Acetylcholine Muscarinic M1 Receptor: Measurement of IP-One Response (AID 944); also: nearly all actives have a fitted effect of over 75% in size
# Method in brief: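 IP1 accumulation measured via TR-FRET between d2-IP1 and Eu-cryptate anti-IP1 antibody after carbachol (200 nM, EC80) stimulation for 30 min; rat M1-transfected CHO cells received compound 10 min before agonist.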
# [7] = target: Cytochrome P450 3A4 (Homo sapiens) (UniProt P08684); assay: qHTS Assay for Activators of Cytochrome P450 3A4 (AID 885); also: nearly all actives have a fitted effect of over 65% in size
# Method in brief: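 CYP3A4 activity: Luciferin-PPXE O-dealkylation, 25uM substrate, 200mM KPO4, RT throughout. Read-out is luciferase luminescence; higher values reflect activation.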
# [8] = target: Cytochrome P450 2C9 (Homo sapiens) (UniProt P11712); assay: qHTS Assay for Inhibitors and Substrates of Cytochrome P450 2C9 (AID 883); also: nearly all actives have a fitted effect of over 60% in size; also: potency is read from the fitted curve at half-maximal effect
# Chain of Cytochrome P450 2C9 (Homo sapiens) (P11712 whole entry, looked up): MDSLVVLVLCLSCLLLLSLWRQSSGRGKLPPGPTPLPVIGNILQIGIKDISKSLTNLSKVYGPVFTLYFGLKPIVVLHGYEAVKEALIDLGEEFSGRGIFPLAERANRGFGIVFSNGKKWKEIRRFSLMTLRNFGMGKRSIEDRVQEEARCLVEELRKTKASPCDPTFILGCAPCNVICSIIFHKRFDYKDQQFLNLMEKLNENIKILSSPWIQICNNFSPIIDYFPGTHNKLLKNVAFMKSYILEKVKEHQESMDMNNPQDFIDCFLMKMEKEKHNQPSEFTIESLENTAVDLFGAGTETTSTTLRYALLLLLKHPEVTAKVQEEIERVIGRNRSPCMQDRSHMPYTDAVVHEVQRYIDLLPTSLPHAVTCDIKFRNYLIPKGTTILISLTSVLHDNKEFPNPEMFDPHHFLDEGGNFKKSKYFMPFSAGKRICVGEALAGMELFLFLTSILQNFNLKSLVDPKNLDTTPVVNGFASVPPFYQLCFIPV
# Method in brief: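 Human CYP2C9 (10nM) hydroxylated Luciferin-H (100uM, at its KM) to luciferin in 25mM KPO4. Compound was preincubated 10 min at 37C, then NADPH regeneration started a 60 min reaction at 37C. Luminescence was read after detection reagent, normalized to 57uM sulphaphenazole.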
# [9] = target: Pyruvate kinase (Leishmania mexicana) (UniProt Q27686); assay: qHTS Validation Assay for Inhibitors of Leishmania Mexicana Pyruvate Kinase (AID 945)
# Chain of Pyruvate kinase (Leishmania mexicana) (Q27686 2-499 E452W): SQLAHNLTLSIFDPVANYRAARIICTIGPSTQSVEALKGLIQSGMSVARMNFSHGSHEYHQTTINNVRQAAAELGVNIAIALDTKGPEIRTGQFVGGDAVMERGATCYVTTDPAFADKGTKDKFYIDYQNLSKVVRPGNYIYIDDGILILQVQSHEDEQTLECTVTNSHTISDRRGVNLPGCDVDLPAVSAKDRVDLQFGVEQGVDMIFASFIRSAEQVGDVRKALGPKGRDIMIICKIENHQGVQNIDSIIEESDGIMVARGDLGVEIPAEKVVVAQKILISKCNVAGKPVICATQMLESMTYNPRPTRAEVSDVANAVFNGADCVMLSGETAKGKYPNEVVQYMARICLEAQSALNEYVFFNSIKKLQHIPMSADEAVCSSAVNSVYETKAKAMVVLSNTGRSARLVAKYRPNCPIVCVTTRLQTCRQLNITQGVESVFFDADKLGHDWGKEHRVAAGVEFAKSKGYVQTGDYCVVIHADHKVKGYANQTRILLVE
# Method in brief: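 Compounds are tested as eight-point concentration series. Reactions contain 0.2 nM LmPYK E451W, 0.5 mM PEP, 0.1 mM ADP, 7 mM MgCl2 and 50 mM KCl at pH 7.2, run 1 h at room temperature, then read by PKLight luminescence.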
# [10] = target: Cytochrome P450 2C19 (Homo sapiens) (UniProt P33261); assay: qHTS Assay for Inhibitors and Substrates of Cytochrome P450 2C19 (AID 899); also: nearly all actives have a fitted effect of over 60% in size; also: potency is read from the fitted curve at half-maximal effect
# Chain of Cytochrome P450 2C19 (Homo sapiens) (P33261 whole entry, looked up): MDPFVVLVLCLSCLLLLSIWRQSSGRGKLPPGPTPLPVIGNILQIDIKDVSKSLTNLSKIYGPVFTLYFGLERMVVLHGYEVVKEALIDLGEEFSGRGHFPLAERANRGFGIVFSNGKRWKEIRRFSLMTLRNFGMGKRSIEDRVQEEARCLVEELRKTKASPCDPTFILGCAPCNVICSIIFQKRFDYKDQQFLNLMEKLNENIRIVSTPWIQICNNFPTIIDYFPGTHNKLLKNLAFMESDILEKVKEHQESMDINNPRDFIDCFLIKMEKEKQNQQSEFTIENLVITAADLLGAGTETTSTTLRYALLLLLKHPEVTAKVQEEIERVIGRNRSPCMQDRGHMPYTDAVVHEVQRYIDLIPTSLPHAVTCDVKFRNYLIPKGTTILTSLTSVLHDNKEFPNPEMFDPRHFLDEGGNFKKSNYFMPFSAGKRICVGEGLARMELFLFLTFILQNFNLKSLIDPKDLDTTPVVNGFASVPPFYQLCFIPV
# Method in brief: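 Human CYP2C19 (5nM) with Luciferin-H EGE at 10uM (its KM) in 50mM KPO4 was preincubated with compound for 10 min at 37C. NADPH regeneration started a 60 min 37C reaction. Luciferin was read by luminescence, normalized to 57uM ketoconazole.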
# [11] = target: Cytochrome P450 2D6 (Homo sapiens) (UniProt P10635); assay: qHTS Assay for Inhibitors and Substrates of Cytochrome P450 2D6 (AID 891); also: nearly all actives have a fitted effect of over 60% in size; also: potency is read from the fitted curve at half-maximal effect
# Chain of Cytochrome P450 2D6 (Homo sapiens) (P10635 whole entry, looked up): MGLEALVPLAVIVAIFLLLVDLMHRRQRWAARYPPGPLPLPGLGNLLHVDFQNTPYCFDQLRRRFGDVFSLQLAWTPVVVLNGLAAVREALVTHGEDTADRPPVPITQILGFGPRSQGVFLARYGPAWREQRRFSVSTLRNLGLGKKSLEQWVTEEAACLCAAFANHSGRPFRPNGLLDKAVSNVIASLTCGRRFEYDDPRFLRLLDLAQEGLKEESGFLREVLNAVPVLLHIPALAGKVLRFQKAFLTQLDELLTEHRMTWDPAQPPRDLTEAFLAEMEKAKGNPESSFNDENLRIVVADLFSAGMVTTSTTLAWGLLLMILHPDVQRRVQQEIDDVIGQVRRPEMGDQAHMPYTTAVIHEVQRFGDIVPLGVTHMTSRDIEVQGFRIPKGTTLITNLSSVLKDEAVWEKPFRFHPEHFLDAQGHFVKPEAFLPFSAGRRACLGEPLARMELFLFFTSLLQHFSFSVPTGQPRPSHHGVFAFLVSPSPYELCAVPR
# Method in brief: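 Luminescent read-out of luciferin formed by 5 nM human CYP2D6 demethylating 30 uM Luciferin-ME EGE (Km level) over 60 min at room temperature after NADPH regeneration addition. Data normalized to full inhibition by 1.43 uM quinidine.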
# [12] = qHTS Assay for Identification of Small Molecule Agonists for Hypoxia Response Element Signaling Pathway (AID 914; active = well fitted activation curve with a large enough effect in the signal ratio, with a control signal flat, not every such curve was filed as active; the % refers to the signal ratio); conditions: ME-180 (cervical carcinoma) HRE-bla reporter, beta-lactamase ratio, CoCl2, 17 h; hits give high values
# Method in brief: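 A beta-lactamase reporter under hypoxia response element control in ME-180 cells served as the system. Compound titrations plus EC50 CoCl2 ran 17 h at 37 degrees Celsius; AC50 values were fitted from %Activity.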
# [13] = qHTS Assay for Identification of Small Molecule Antagonists for Thrombopoietin (TPO) Signaling Pathway (AID 918); conditions: TPO-dependent cell signaling reporter, antagonist mode; also: potency is read from the fitted curve at half-maximal effect; nearly all actives have a fitted effect of over 60% in size
# Method in brief: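 Inhibition read as reduced luciferase luminescence after 24 h at 37 C in IL-3-deprived Ba/F3 cells carrying human TPO receptor and GPIIb-promoter reporter, stimulated with 26 pM TPO (final, its EC50) alongside compound.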
# [14] = Confirmation and Secondary Assay for Modulators of Hemoglobin Beta Chain Splicing at IVS2 654 locus (AID 910);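 also: per-well total GFP intensity by laser scanning cytometry after 2-day treatment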
# Method in brief: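 HeLa cells stably carrying EGFP interrupted by mutant beta-globin IVS2-654 intron (CMV-driven) were treated with compound for 2 days at 37C; corrected splicing was scored as total peak GFP intensity per well (488 nm excitation, 500-520 nm emission).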
# [15] = Confirmation and Secondary Assay for Modulators of Hemoglobin Beta Chain Splicing at IVS2 705 locus (AID 930);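 also: HeLa cells stably expressing the EGFP-705 splicing reporter; GFP fluorescence per well restored by corrected splicing of the IVS2-705 intron in EGFP; series mostly up to about 46 µM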
# Method in brief: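 Fluorescence gain (488 nm laser, 500-520 nm PMT) reflects restored correct splicing of a mutant IVS2-705 intron inside EGFP in stably transfected HeLa cells after 2-day compound treatment.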
# [16] = Cell Viability - LYMP2-001 (AID 921); also: potency is read from the fitted curve at half-maximal effect; nearly all actives have a fitted effect of over 70% in size
# Method in brief: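 CellTiter-Glo luminescence (intracellular ATP) after 24 hr compound exposure at 37 C, 2500 lymphoblastoid cells/well in complete medium. AC50 fitted with standard Hill equation; tetraoctylammonium bromide positive control.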
# [17] = MultiTox-Fluor Cytotoxicity Assay - LYMP1-001 - Dead Cells (AID 946);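 also: potency is read from the fitted curve at half-maximal effect; cells exposed to compound for 16 h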
# Method in brief: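 AC50 from Hill fit of concentration-response; data normalized to DMSO (basal) and 15 uM tetraoctylammonium bromide (100%). LYMP1-001 lymphoblastoid cells, 2500/well, 16 hr compound at 37 C; dead-cell protease fluorescence, Ex/Em 485/520.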
smiles,measurement,setting,value
N=C(N)SCCc1ccc(CCSC(=N)N)cc1,outcome,[1],inactive
same,Potency,[2],inactive
same,Potency,[3],inactive
same,Potency,[4],inactive
same,Potency,[5],inactive
same,Potency,[6],inactive
CCCn1c(=O)c2[nH]c(-c3ccc(OCC(=O)NCCN)cc3)nc2n(CCC)c1=O,outcome,[1],inactive
same,Potency,[2],2.51 µM (active)
same,Potency,[7],inactive
same,Potency,[4],inactive
N#C/C(=C\c1c[nH]c2ccccc12)C(=O)c1ccc(O)c(O)c1,outcome,[1],inactive
same,Potency,[2],7.94 µM (active)
same,Potency,[7],inactive
same,Potency,[5],inactive
same,Potency,[6],inactive
C=C[C@H]1CN2CC[C@@H]1C[C@@H]2[C@@H](O)c1ccnc2ccc(OC)cc12,outcome,[1],inactive
same,outcome,[8],inactive
same,Potency,[3],inactive
same,Potency,[4],inactive
same,Potency,[6],inactive
same,Potency,[9],inactive
COc1ccccc1N1CCN(CCCCNS(=O)(=O)c2cccc3c(N(C)C)cccc23)CC1,outcome,[1],inactive
same,Potency,[2],2.51 µM (active)
same,Potency,[7],inactive
same,Potency,[10],0.501 µM (active)
same,Potency,[5],11.2 µM (active)
CN1[C@@H]2CC[C@H]1CC(OC(c1ccccc1)c1ccccc1)C2 (stereo partly drawn),Potency,[11],2 µM (active) and 1.26 µM (active)
same,activation,[12],14.9% and 19%
CC(C)Cc1ccc([C@H](C)C(=O)O)cc1,Potency,[11],inactive
CC(=O)SCC[N+](C)(C)C,Potency,[10],inactive
CN(C)C(N)=NCCC[C@H](N)C(=O)O,Potency,[10],inactive
C[N+]1(C)CCC(OC(=O)C(c2ccccc2)c2ccccc2)CC1,activation,[12],0.751%
COC1=C(OC)C(=O)c2ccccc2C1=O,Potency,[13],3.98 µM (active)
NC[C@@H]1O[C@H](C23CC4CC(CC(C4)C2)C3)Cc2c1ccc(O)c2O,Potency,[13],10 µM (active)
N=c1ccn2c(n1)O[C@H]1[C@H](O)[C@@H](CO)O[C@H]12,Potency,[8],inactive
same,Potency,[11],inactive
same,Potency,[10],inactive
CC(N)C(=O)OC(C)(C)Cc1ccc(Cl)cc1 (stereo not drawn),Potency,[7],inactive
same,outcome,[14],inactive
same,outcome,[15],inactive
CC(C(=O)O)c1ccc(C(=O)c2cccs2)cc1 (stereo not drawn),Potency,[2],inactive
same,outcome,[14],inactive
same,outcome,[15],inactive
CCCCCCOc1ccccc1C(N)=O,outcome,[14],inactive
same,outcome,[15],inactive
O=C(/C=C/c1ccc(O)c(O)c1)OCCc1ccccc1,Potency,[7],inactive
same,outcome,[14],inactive
same,outcome,[15],inactive
COc1cc(/C=C/C(=O)CC(=O)/C=C/c2ccc(O)c(OC)c2)ccc1O,Potency,[2],12.6 µM (active)
same,Potency,[7],inactive
same,Potency,[16],20 µM (active)
same,Potency,[17],50.1 µM (active)
Cc1nc2sccn2c(=O)c1CCN1CCC(=C(c2ccccc2)c2ccc(F)cc2)CC1,Potency,[8],31.6 µM (active)
same,Potency,[2],inactive
same,Potency,[11],7.94 µM (active)
COc1ccccc1N1CCN(CCN(C(=O)c2ccc(I)cc2)c2ccccn2)CC1,Potency,[8],inactive
same,Potency,[11],3.98 µM (active)
Clc1ccccc1-c1nc(-c2ccncc2)no1,"activity change, positive = activation",[7],-40.1% [at 11.4 µM]
same,Potency,[10],0.0631 µM (active)
N=C(N)N,Potency,[2],inactive
same,outcome,[14],inactive
same,outcome,[15],inactive
CN1C2CCC1CC(OC(=O)C(O)c1ccccc1)C2 (stereo not drawn),outcome,[14],inactive
same,outcome,[15],inactive
Nc1ccc(C(=O)O)c(O)c1,outcome,[14],inactive
same,outcome,[15],inactive
CC1OC1P(=O)(O)O (stereo not drawn),outcome,[14],inactive
same,outcome,[15],inactive
Nc1cc(-c2ccncc2)c[nH]c1=O,Potency,[7],inactive
same,Potency,[10],5.01 µM (active)
same,outcome,[14],inactive
same,outcome,[15],inactive
Cc1c(N)c(=O)n(-c2ccccc2)n1C,outcome,[14],inactive
same,outcome,[15],inactive
COc1cc(NC(C)CCCN)c2ncccc2c1 (stereo not drawn),outcome,[14],inactive
same,outcome,[15],inactive
C=C[C@@H]1CN2CC[C@@H]1C[C@H]2[C@H](O)c1ccnc2ccc(OC)cc12,Potency,[8],inactive
O=C(O)c1ccccc1Nc1cccc(C(F)(F)F)c1,Potency,[2],inactive
same,outcome,[14],inactive
same,outcome,[15],inactive
O=Nc1ccc2oc(=O)ccc2c1,outcome,[1],inactive
same,Potency,[13],5.01 µM (active)
same,Potency,[5],inactive
same,Potency,[6],inactive
CN1CCc2cccc3c2C1Cc1ccc(O)c(O)c1-3 (stereo not drawn),outcome,[14],inactive
same,outcome,[15],inactive
Cc1c(Nc2ncccc2C(=O)O)cccc1C(F)(F)F,Potency,[2],inactive
same,outcome,[14],inactive
same,outcome,[15],inactive
Nc1nc(Cl)nc2c1ncn2[C@@H]1O[C@H](CO)[C@@H](O)[C@H]1O,Potency,[2],inactive
same,outcome,[14],inactive
same,outcome,[15],inactive
Cc1ccc(C(=O)c2ccc(CC(=O)O)n2C)cc1,Potency,[2],inactive
same,outcome,[14],inactive
same,outcome,[15],inactive
O=c1cc(-c2ccccc2)oc2c(O)c(O)ccc12,Potency,[7],inactive
same,outcome,[14],inactive
same,outcome,[15],inactive
CCCSc1ccc2nc(NC(=O)OC)[nH]c2c1,outcome,[8],inactive
same,outcome,[11],inactive
same,outcome,[10],inactive
same,outcome,[14],inactive
same,outcome,[15],inactive
O=C(OCc1ccccc1)c1ccccc1,Potency,[2],inactive
same,outcome,[14],inactive
same,outcome,[15],inactive
CCCCC1C(=O)N(c2ccccc2)N(c2ccc(O)cc2)C1=O (stereo not drawn),outcome,[14],inactive
same,outcome,[15],inactive
CCC1C(=O)OCC1Cc1cncn1C (stereo not drawn),Potency,[10],7.94 µM (active)
O=C(/C=C/c1ccc(O)cc1)c1ccc(O)cc1O,outcome,[14],inactive
same,outcome,[15],inactive
CC(C(=O)O)c1ccc2c(c1)[nH]c1ccc(Cl)cc12 (stereo not drawn),Potency,[2],inactive
same,outcome,[14],inactive
same,outcome,[15],inactive
O=C(Nc1ccncc1)c1cc([N+](=O)[O-])ccc1Cl,Potency,[2],1.26 µM (active)
same,Potency,[7],inactive
COc1cccc(OC)c1OCCNCC1COc2ccccc2O1 (stereo not drawn),Potency,[2],3.16 µM (active)
same,Potency,[7],inactive
same,outcome,[14],inactive
same,outcome,[15],inactive
Oc1c(Br)cc(Br)c2cccnc12,Potency,[2],inactive
same,outcome,[14],inactive
same,outcome,[15],inactive
